The assay relates to HeLa. The assay can be described thus: percent cells in G2/M phase; higher = more G2/M arrest. As to conditions: 10 µM; 20 h; hit class: G2/M-phase inhibitor. The procedure: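 HTS of 79,827 drug-like compounds at 10 uM. HeLa cells in 384-well plates were treated for 20 h, fixed, stained with Vybrant DyeCycle Green and scanned on an Acumen eX3 cytometer to give per-well cell cycle profiles. Only G2/M hits (>=67% G2/M) are listed.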
Consider `COc1cc(-c2onc3ccc(Cl)cc23)cc(OC)c1OC`, for which the “percent cells in G2/M phase” value came to 78.1%.
`COC(=O)Nc1nc2ccc(SC(C)C)cc2[nH]1` [Methiazole]: the “percent cells in G2/M phase” value is 72.9%.
Then `COc1ccc(/C=C/c2ccc3cccc(O)c3n2)cc1C`, with 71.7%; and `CCN(CC)CCN1C(=O)C(=O)C(=C(O)c2ccccc2)C1c1ccccc1F` (centres undefined), with 68.3%.
In the case of `COc1cc(NS(=O)(=O)c2ccc(NC(C)=O)cc2)c(OC)cc1Cl` it was 71%.
`COC(=O)Nc1nc2cc(Sc3ccccc3)ccc2[nH]1` [Fenbendazole]: the “percent cells in G2/M phase” value was 66.2%.
For the molecule `COC(=O)Nc1nc2cc(C(=O)c3ccccc3)ccc2[nH]1` [Mebendazole], the “percent cells in G2/M phase” value is 76.8%.
Then `O=C(CSc1nc2ccc([N+](=O)[O-])cc2s1)c1ccc(Cl)cc1`, with 69.3%.
In the case of `O=c1[nH]c(/C=C/c2ccccc2)nc2ccccc12` it was 69.3%; in that of `O=C(O)c1ccccc1SC1CC(=O)N(c2ccc(Br)cc2)C1=O` (centres undefined), 75.3%.
`CC(=O)O[C@H]1C(=O)[C@@]2(C)[C@H]([C@H](OC(=O)c3ccccc3)[C@]3(O)C[C@H](OC(=O)[C@H](O)[C@@H](NC(=O)c4ccccc4)c4ccccc4)C(C)=C1C3(C)C)[C@]1(OC(C)=O)CO[C@@H]1C[C@@H]2O` [Paclitaxel]: the “percent cells in G2/M phase” value turned out to be 75.7%.
Regarding `COc1ccccc1NC1=CC(=O)CC(c2ccccc2)C1` (centres undefined), the “percent cells in G2/M phase” value is 70.1%.
For `O=c1[nH]c(/C=C/c2ccccc2F)nc2ccccc12`, the “percent cells in G2/M phase” value is 76.3%.
`CC(=O)Nc1ccc(Nc2nc(-c3c(C)nc4ccccn34)cs2)cc1`: the “percent cells in G2/M phase” value turned out to be 78%.

The values above are taken from the supplement of paper PMC4237247.
